From PubChem
DAX1 inh-1: DAX1 (NR0B1) inhibitors, primary screen, cell-based, HEK293, Gal4-DAX1, luciferase luminescence | AID 504766, 2011 | HEK293 Gal4-DAX1 luciferase reporter | 340,000 compounds, 0.99% hits | Nuclear receptor subfamily 0 group B member 1 (Homo sapiens), P51843 | inhibition, % at 6.75 µM;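 active = inhibition above the mean over all tested compounds plus 3 SD, cut at about 4.2% in these data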;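 note: 0% = DAX1-transfected cells with DMSO and 100% = empty-vector control cells with DMSO; inhibition shows as a rise in luminescence from relieved DAX1 repression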
Target sequence (P51843 207-470 limits assumed): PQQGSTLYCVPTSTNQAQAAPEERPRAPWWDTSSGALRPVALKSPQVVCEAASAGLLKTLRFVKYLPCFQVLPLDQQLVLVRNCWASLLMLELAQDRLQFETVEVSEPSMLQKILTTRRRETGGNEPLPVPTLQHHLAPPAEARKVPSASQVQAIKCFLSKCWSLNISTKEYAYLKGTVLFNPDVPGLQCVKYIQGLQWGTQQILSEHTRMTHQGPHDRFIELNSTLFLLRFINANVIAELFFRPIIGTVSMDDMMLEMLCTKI
hgDAF12 agonist: H. glycines DAF-12 receptor agonists, primary screen, cell-based, luminescence, HEK293, GAL4 fusion, UAS-luciferase; AID 687014, 2013; HEK293 GAL4-hgDAF12 UAS-luciferase reporter, agonist luminescence; normalized to butyrate control; 370,000 compounds, 1.8% hits; Nuclear hormone receptor DAF-12 (Heterodera glycines), GAL4 fusion; activation, % at 6.8 µM;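 active = activation above a cutoff set at the mean of all screened compounds plus 3 SD, cut at about 10% in these data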;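 note: 0% = DMSO wells and 100% = sodium butyrate wells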
ssDAF12 agonist: S. stercoralis DAF-12 nuclear receptor activators, primary screen, cell-based, luminescence, HEK293, GRIP1 co-expression, lit1-tk-luc. Nuclear hormone receptor DAF-12 (Strongyloides stercoralis). HEK293 ssDAF-12/GRIP1 lit1-tk-luc reporter; % of 3 µM dafachronic acid response. activation, % at 6.8 µM. 370,000 compounds, 1% hits;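 active = activation above the mean over all tested compounds plus 3 SD, cut at about 0.9% in these data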;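 note: 0% = DMSO-only wells and 100% = 3 µM delta7-dafachronic acid wells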
DAX1 inh-2: DAX1 (NR0B1) inhibitors on StAR promoter, primary screen, cell-based, luminescence, SF-1 (NR5A1), full-length DAX-1 | HEK293T StAR-luciferase reporter, SF-1/DAX-1 repression relief | AID 652010, 2013 | 370,000 compounds, 1.1% hits | inhibition, % at 6.8 µM;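 active = inhibition above the mean over all tested compounds plus 3 SD, cut at about 3.6% in these data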;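 note: 0% = DAX-1 cells with DMSO and 100% = cells lacking DAX-1 with DMSO; higher inhibition means more luminescence from relief of DAX-1 repression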
hcDAF12 agonist: H. contortus DAF-12 nuclear receptor activators, primary screen, cell-based, luminescence, HEK293, lit1-tk-luc reporter; HEK293 hcDAF-12 lit1-tk-luc reporter; 0% DMSO, 100% Δ7-dafachronic acid; activation, % at 6.8 µM; 370,000 compounds, 1.4% hits; AID 652067, 2013;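 active = activation above the mean of all tested compounds plus 3 SD, cut at about 5.5% in these data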;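 note: 100% = response to 3 µM Δ7-dafachronic acid high control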
An asterisk follows results filed as active; nt = no result shown. The list is not random: actives were taken first. Their share in the collection is about 4.1%.

SMILES	DAX1 inh-1	hgDAF12 agonist	ssDAF12 agonist	DAX1 inh-2	hcDAF12 agonist
CCOc1ccc(Nc2ccc(N3C(=O)CCC3=O)cc2[N+](=O)[O-])cc1	2	2	-1	0	6.2*
COc1ccc(-c2cccc3[nH]c4c(c23)CCN2C(=O)[C@H]3[C@H](C)ON(C)[C@H]3C[C@@H]42)cc1	nt	-3	-1	-1	-2
O=C(OCc1nnc(-c2ccccc2)o1)c1ccccc1	0	3	-2	0	1
COc1cc(OC)c(NC2c3ccccc3C(=O)N2c2cc(C)ccn2)cc1Cl (stereo not drawn)	0	12*	0	3.6*	0
CC1CCCCC12NC(=O)N(CC(=O)NNC(=O)c1ccc(Br)cc1)C2=O (stereo not drawn)	3	-1	-1	0	0
Cc1ccc(/C=N/NC(=O)c2cc(C)oc2C)cc1	nt	5	-1	0	-1
O=C(Nc1nc(-c2ccc(Cl)s2)cs1)c1ccco1	3	12*	-1	1	1
O=C(NNC(=S)Nc1ccc(C(=O)O)c(O)c1)c1ccncc1	0	-2	0	0	-1
CCOc1ccc(C2CC(c3cccc(OC)c3)Nc3nc(N)nn32)cc1 (stereo not drawn)	4.7*	0	-1	2	-1
O=C(NC1=NC2CCCCC2N1)c1ccccc1 (stereo not drawn)	1	8	0	3.8*	2
O=C1c2ccccc2NC(c2cccs2)N1O (stereo not drawn)	5.7*	1	-1	3.7*	1
CCCCc1cc(=O)oc2cc(OCC(=O)Nc3ccccn3)ccc12	2	8	0	4.3*	5
Cc1ccc(C)c(C2=CSC3=NCCN23)c1	0	1	0	-1	6.2*
CCN(C(=O)COC(=O)CNC(=O)C1CCCCC1)c1ccccc1	-1	1	1.0*	1	-1
Cc1cc(C(=O)NNC(C)Cc2ccccc2)no1 (stereo not drawn)	4.3*	5	-1	1	-2
Cc1cc(C)cc(NC(=O)Nc2ccc3ccccc3n2)c1	2	2	-1	1	1
O=C(CSc1nc2ccccc2c(=O)n1-c1ccc(Cl)cc1)N/N=C/C=C/c1ccccc1[N+](=O)[O-]	3	4	-1	-1	5.8*
O=C(NCC(=O)N1CCCC(C(F)(F)F)C1)c1ccccc1Br (stereo not drawn)	-1	1	1.3*	1	4
COc1ccc(CC(=O)Oc2cc(C)[nH]c(=O)c2[N+](=O)[O-])cc1	0	-1	-1	0	-1
N/C(=N\OC(=O)c1ccccc1Br)c1ccc([N+](=O)[O-])cc1	3	4	0	1	6.1*
O=C(NCc1cccc(Cl)c1)c1ccc(-c2cccnc2)c2ccoc12	nt	-2	-2	0	-2
CCOC(=O)[C@]12CCC=C1N(Cc1ccco1)C(=O)[C@H](CC(=O)N1CCOCC1)C2	nt	-1	0	3	1
NC(=O)C1CCCN(Cc2ccc3ccccc3c2)C1 (stereo not drawn)	5.1*	-2	-1	-1	-1
O=C(COc1ccccc1)NNc1nc2ccccc2s1	6.5*	-9	-2	-2	-3
CC(C)NCc1nnc(-c2ccc(Cl)cc2)o1	0	-1	-2	1	0
SMILES	DAX1 inh-1	hgDAF12 agonist	ssDAF12 agonist	DAX1 inh-2	hcDAF12 agonist
COc1ccc(Oc2c(-c3cccs3)cnn(-c3ccc(C)cc3)c2=O)cc1	nt	-2	-1	nt	-2
COCCCNC(=S)N(CCCN(C)C)Cc1cc2cc3c(cc2[nH]c1=O)OCCO3	3	3	-1	0	0
Cc1noc(C)c1NC(=O)N(C)C[C@H]1OCc2cnnn2CCCC(=O)N([C@H](C)CO)C[C@@H]1C	1	1	1.3*	1	3
CC(Sc1nnc(C2CC2)n1C1CC1)C(=O)Nc1ccccc1C#N (stereo not drawn)	1	-1	-1	0	0
CCOc1ccccc1C(=O)N1CCC(Oc2cccnc2)CC1	nt	0	-1	0	0
O=C(NCc1ccco1)C(Cc1ccccc1)N1C(=O)c2ccccc2C1=O (stereo not drawn)	1	3	0	-1	6.3*
O=C(Nc1ccc(N2CCN(C(=O)c3ccccc3)CC2)cc1)c1ccc(Br)o1	-1	-1	-1	-1	-4
COC(=O)c1ccc(NN=Nc2ccc(C)cc2)cc1	-2	11*	1	3	6.0*
Cc1cccc(NC(=O)CSCC(=O)N(C)CCOc2ccc(Cl)cc2)c1	0	-1	-1	-1	-1
C/C(=N\NC(=O)c1ccco1)c1ccc(-c2ccccc2)cc1	2	13*	0	1	2
Cc1ccccc1NC(=O)N(C)[C@H]1C[C@H]2c3[nH]c4c(-c5ccccc5)cccc4c3CCN2C[C@H]1[C@H](C)O	nt	0	-2	-1	-2
Cn1cccc1C(=O)Nc1nc(-c2ccccn2)cs1	-1	6	0	0	1
CC1(Oc2ccc3ccccc3c2)CCN(Cc2cccn2-c2nccs2)C1 (stereo not drawn)	nt	2	-1	0	3
CC(C)CN(C(=O)Cn1nnc(-c2ccc(F)cc2)n1)C1CCS(=O)(=O)C1 (stereo not drawn)	1	2	-1	1	0
COC[C@@H]1CCCN1[C@H]1CS(=O)(=O)N[C@@H]1COCc1ccccc1	nt	1	-1	-1	0
Cc1cc(C(=O)N/N=C/c2cn(C)nc2C)c2ccccc2n1	-1	1	0	-1	1
Cc1c(O)ccc(C(=O)COc2ccc(F)cc2)c1O	3	12*	-1	1	1
Cc1nn(-c2ccccc2)c(N)c1-c1ccccc1	-1	9	1.0*	1	5
CSc1nsc(SCC(=O)NC2CCCCC2)n1	0	3	0	1	5.6*
Cc1ccc(NC(=O)/C(C#N)=C(\N)C(Cl)(Cl)Cl)nc1	8.1*	nt	nt	nt	nt
OCCOCCNc1ncnc2c1cnn2-c1ccccc1	0	8	0	1	0
COc1ccc(C(=O)COC(=O)c2cccs2)cc1	2	11*	0	3.7*	2
Cc1cc(OCC(=O)N(C)Cc2ccccc2)ccc1Cl	2	9	1.6*	1	4
COc1ccc(-c2cc(C(=O)NCCN3CCOCC3)no2)cc1OC	1	2	-1	0	0
C/C(=N/O)c1ccccn1	3	-2	-1	-1	-2
CC(C)(C)CN1CCN(Cc2cc3ccccc3[nH]2)CC1CCO (stereo not drawn)	0	2	0	0	6.3*
